Measured values as given in PubChem BioAssay (Tox21).
Several values for one entry are separate records, joined by “and”; a condition that tells them apart may be missing. Equal entries are not always repeated. Inconclusive results are not listed. A number with no mark means an inactive call. Activity calls are given as the source filed them. Calls follow the shape of the dose curve; as a rule, active = well fitted cell-killing curve with a large enough effect in the repeat runs; inconclusive = weak or mixed curves, or effect the other way; inactive = no such curve, though single readings can be large or run the other way.

Assay: qHTS assay to identify small molecule agonists of the vitamin D receptor (VDR) signaling pathway - cell viability counter screen (AID 743224); also: nearly all actives have a fitted effect of over 50% in size
Conditions: VDR-bla HEK293T viability, CellTiter-Glo luminescence, 16 h; series mostly up to 62.6 µM; activity change, negative = cytotoxicity: at the top concentration
Excerpt: U.S. Tox21 Program National Center for Advancing Translational Sciences [NCATS] NIH Chemical Genomics Center [NCGC] U.S. Environmental Protection Agency [EPA] National Institutes of Environmental Health Sciences [NIEHS] National Toxicology Program [NTP] U.S. Food and Drug Administration [FDA] Tox21 Assay Overview: The vitamin D receptor (VDR), a member of nuclear hormone receptor superfamily, plays a critical role in calcium homeostasis and bone metabolism. It is also involved in cell differentiation and growth, and thrombogenicity. […] The cytotoxicity of the Tox21 compound library against the VDR-bla cell line was tested in parallel by measuring the cell viability using CellTiter-Glo assay (Promega, Madison, WI) in the same wells.
Tox21 Assay Protocol Summary: VDR-bla cells were dispensed at 2,000 cells/6 uL/well into black wall/clear-bottom 1536-well plates using a Multidrop Combi (Thermo Fisher Scientific, Waltham, MA) dispenser. After the assay plates were incubated at a 37C and 5% CO2 for 4 h, 23 nL of compounds dissolved in DMSO, positive controls or DMSO only was transferred to the assay plate by a Pintool station (Kalypsys, San Diego, CA). The plates were incubated at 37C and 5% CO2 for 16 h. After 1 uL of LiveBLAzerTM B/G FRET substrate was added using a Bioraptr Flying Reagent Dispenser (FRD) workstation (Beckman Coulter, Indianapolis, IN, USA), the plates were incubated at room temperature for 2 h, and fluorescence intensity was measured by an Envision plate reader (PerkinElmer, Shelton, CT). For cell viability readout that measures cytotoxicity, 3 ul/well of CellTiter-Glo reagent was added into the assay plates using a FRD. After 30 min incubation at room temperature, the luminescence intensity in the plates was measured using a ViewLux (PerkinElmer) plate reader.
% is scaled to controls: 0 for no effect and ±100 for the full control effect; potency is read from the fitted curve at half-maximal effect.

| SMILES | activity change, negative = cytotoxicity | Potency |
| --- | --- | --- |
| CC(C)N(C(=O)CCl)c1ccccc1 | 1.08% |  |
| ClSC(Cl)(Cl)Cl | 7.07% |  |
| OCC(Br)CBr (stereo not given) | 1.07% [at 81.1 µM] |  |
| N#CC(C#N)=NNc1cccc(Cl)c1 |  | 6.92 µM (active) |
| CCOC(=O)CCN(SN(C)C(=O)Oc1cccc2c1OC(C)(C)C2)C(C)C | -17.1% |  |
| CC(=O)[O][Sn]([c]1ccccc1)([c]1ccccc1)[c]1ccccc1 |  | 0.0871 µM (active) |
| CN=C=O | -19.5% [at 81.1 µM] |  |
| [O]=[Cr](=[O])([OH])[O][Cr](=[O])(=[O])[OH] |  | 17.5 µM (active) and 21.8 µM (active) |
| O=[N+]([O-])c1ccc(CCl)cc1 | -10% |  |
| CC(Cc1ccc(O)cc1)NCC(O)c1cc(O)cc(O)c1 (stereo not given) | 4.46% |  |
| Cc1ccc(C)c2ccccc12 | 2.86% |  |
| CN1CCc2cc3c(cc2C1O)OCO3 (stereo not given) | 4.14% [at 81.1 µM] |  |
| [Cl-].[Cl-].[Cl-].[Yb+3] | -17.7% |  |
| CCCCC(CC)COC(=O)OOC(C)(C)C (stereo not given) | 8.45% |  |
| COP(=O)(OC)Oc1ccc([N+](=O)[O-])cc1 | -6.44% |  |
| COC(=O)C(C)N(C(=O)c1ccco1)c1c(C)cccc1C (stereo not given) | 1.95% |  |
| Nc1nc(N)c(N)c(N)n1 | 6.04% [at 81.1 µM] |  |
| CCCCN(CCCC)C(=S)[S-].CCCCN(CCCC)C(=S)[S-].[Ni+2] | 17.6% |  |
| COP(=S)(NC(C)C)Oc1ccc(C)cc1[N+](=O)[O-] (stereo not given) | -1% |  |
| O=c1[nH]c2cc(Cl)ccc2n1C1CCNCC1 | 5.43% |  |

| SMILES | activity change, negative = cytotoxicity | Potency |
| --- | --- | --- |
| CNC(=O)/C=C(\C)OP(=O)(OC)OC | 15.4% |  |
| O=C(N[C@H]1N=C(c2ccccc2F)c2cccc3c2N(CC3)C1=O)c1cc2ccccc2[nH]1 | 4.4% |  |
| CCOC(=O)Cc1ccccc1 | 6.2% |  |
| C[N+]1(C)[C@@H]2CC[C@H]1CC(OC(=O)C(CO)c1ccccc1)C2 (stereo not given in full) | 6.6% |  |
| C#CC1(O)CCCCC1 | 0.523% |  |
| CN1C(=O)[C@@H](NC(=O)c2cc3ccccc3[nH]2)N=C(c2ccccc2)c2ccccc21 | -7.49% |  |
| COC(=O)c1ccccc1S(=O)(=O)NC(=O)Nc1nc(C)nc(OC)n1 | -4.56% |  |
| [O-][Cl+3]([O-])([O-])O | 2.27% [at 81.1 µM] |  |
| [Cl][Hg][c]1ccccc1 |  | 0.692 µM (active) |
| CSC(C)(C)/C=N/O | 11.8% |  |
| CC1=C2C[C@H]3[C@@H](CC=C4C[C@@H](O)CC[C@@]43C)[C@@H]2CC[C@]12O[C@@H]1C[C@H](C)CN[C@H]1[C@H]2C | -7.17% |  |
| COc1ccc(Cc2nccc3cc(OC)c(OC)cc23)cc1OC | -13.8% |  |
| O=C1C[C@@H]2OCC=C3CN4CC[C@]56c7ccccc7N1[C@H]5[C@H]2[C@H]3C[C@H]46 | -14.7% |  |
| CCCN | 13.4% [at 81.1 µM] |  |
| O=S(=O)(NS(=O)(=O)C(F)(F)F)C(F)(F)F | 3.18% |  |
| CCC[CH2][Sn]([CH2]CCC)([CH2]CCC)[CH2]CCC |  | 38.9 µM (active) |
| CCOP(=S)(OCC)Oc1cc(C)nc(N(CC)CC)n1 | -13.9% |  |
| O=c1c2ccccc2c(=O)c2c1cc(Cl)c1[nH]c3c([nH]c12)c(Cl)cc1c(=O)c2ccccc2c(=O)c13 | 20.9% |  |
| Oc1ccc([C@H]2CNCc3c2ccc(O)c3O)cc1O | 14.3% |  |
| S=C=Nc1ccccc1 | -1.41% [at 81.1 µM] |  |
